Fewer than 10 of roughly 3,300 compounds were called active.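 Rule for the calls: active = growth inhibition above 90% in viable cell count at a single dose; inactive = growth inhibition below 90%.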 Only a sample is shown.
Test: HT29 colon tumor cell growth inhibition, primary screen, imaging, high content imaging, 24 h, CellTiter-Glo (AID 770);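 for condensed nuclei: share of cells whose nuclear area falls below control median minus 1.5 SD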
Conditions: HT29 cell number by imaging, at 10 µM, stronger effect = higher value; for condensed nuclei: measured here: percent cells with condensed nuclei
[1] = measured here: ATP CellTiter-Glo viability

Compound	growth inhibition	growth inhibition [1] [%]	condensed nuclei [%]
CCN1C(=O)CC(N2CCN(c3ccc(OC)cc3)CC2)C1=O (configuration not stated)	-5.76% (inactive)	-6.84	4.31
COC(=O)c1n[nH]c2ccccc12	52.2% (inactive)	8.18	5
CCOC(=O)c1cc(CC)sc1NC(=O)C1CC1	-8.79% (inactive)	-9.23	2.27
CCN(CC)CCNc1nc2c(c(=O)[nH]c(=O)n2C)n1CCOc1ccccc1	-28.8% (inactive)	-0.48	2.26
CC(C)Sc1nc(N2CCCC2)c2c(c1C#N)CC(C)(C)OC2	-32.3% (inactive)	-22.9	2.77
Cn1c(O)c(C=Nc2ccc(Cc3ccncc3)cc2)c(=O)n(C)c1=O	13.2% (inactive)	-6.92	1.24
CCSc1nnc(NC(=O)C(CC)(C(F)(F)F)C(F)(F)F)s1	3.79% (inactive)	-3.56	3.03
CCCCOc1ccc(CN(C)c2ncnc(N)n2)cc1	56% (inactive)	22.5	6.77
FC(F)(F)c1cccc(N2CCc3cn[nH]c32)c1	21.1% (inactive)	-4.43	4.2
O=C(NCCOCCOCCNC(=O)c1cccnc1)c1cccnc1	-50.5% (inactive)	-16.6	2.66
Cc1ccc(N2C(=O)CC(Cn3nc(C)cc3C)C2=O)cc1 (configuration not stated)	5.93% (inactive)	-3.3	4
COc1nc(NS(=O)(=O)c2ccc(C)cc2)nc(C)c1Cl	9.89% (inactive)	-6.08	2.47
C1CCC(C(CC2CCCCN2)C2CCCCC2)CC1 (configuration not stated)	99.3% (active)	97.5	30.1
Cc1ccc(N2C(=O)CC3(CC4C=CC3C4)C2=O)cc1 (configuration not stated)	-2.66% (inactive)	9.8	2.87
Cc1cccn2c(=O)c3cc(C(N)=S)c(=N)n(CCCOC(C)C)c3nc12	-47.5% (inactive)	-18.1	3.48
COc1cc(C)nc(N(C)S(=O)(=O)c2ccccc2Cl)n1	7.98% (inactive)	-1.53	3.59
CN1CCc2c(n(CC(O)CN3C(=O)c4ccccc4S3(=O)=O)c3ccccc23)C1=O (configuration not stated)	3.96% (inactive)	-10.2	8.09
CCCOc1ccc(C2NC(=O)NC2=O)cc1 (configuration not stated)	10.6% (inactive)	-11.9	16
CCOC(=O)C1CCCN(c2nc3ccccc3nc2C(C#N)C(=O)OCCOC)C1 (configuration not stated)	49.2% (inactive)	70	9.83
CN(C)/C=C1\N=C(c2cccs2)OC1=O	21% (inactive)	8.97	2.88

Compound	growth inhibition	growth inhibition [1] [%]	condensed nuclei [%]
Cc1ccc(CNc2oc(COc3ccccc3Cl)nc2C#N)cc1	-7.99% (inactive)	-1.41	4.34
Cc1ccc2[nH]c3c(N4CCCCCC4)ncnc3c2c1	74.2% (inactive)	38.6	5.98
CCc1cc(=O)oc2cc(C)c(CN3CCCC3)c(O)c12	22.4% (inactive)	0.04	4.19
CC1(C)CC(=O)C=C(NCCO)C1	25.6% (inactive)	9.68	3.37
COc1ccc(OC)c(C2NC(=O)c3sc(=S)n(-c4ccccc4)c3N2)c1 (configuration not stated)	36.6% (inactive)	16.9	4.81
CN1CCN(/C=N/c2sc3c(c2C#N)CCCCC3)CC1	45.9% (inactive)	15.9	4.6
CC(=O)N1CC=C2C(C#N)=C(N)C(C#N)(C#N)[C@H](c3ccoc3)[C@H]2C1	6.78% (inactive)	-12.8	3.16
O=C(C/C(=N/O)c1ccccc1O)C(F)F	-0.96% (inactive)	-14.3	1.25
COc1ccc(OC)c(C2/C(=C(/O)c3ccccc3)C(=O)C(=O)N2Cc2ccco2)c1 (configuration not stated)	11.9% (inactive)	-6.75	4.83
CCOC(=O)/C=c1\s/c(=C(\C#N)C(=O)OCC)n(-c2ccccc2)c1=O	-8.81% (inactive)	-10.2	2.51
CC(C)CSc1nc(N2CCOCC2)c2c(c1C#N)CC(C)(C)SC2	-12.2% (inactive)	13.9	2.93
CCOC(=O)C1CCN(c2nc3ccccc3nc2C(C#N)C(=O)OC(C)COC)CC1 (configuration not stated)	-2.37% (inactive)	11.6	15.8
CNC(=O)CC(C(=O)O)c1ccc(OC(C)C)cc1 (configuration not stated)	14% (inactive)	5.18	2.97
CCN(CC)CCNc1nc(-c2ccco2)c2c(c1C#N)CC(C)(C)OC2	0.38% (inactive)	-1.61	4.74
Cc1cccc(C)c1OCC(O)CNS(=O)(=O)c1ccccc1C(=O)N1CCOCC1 (configuration not stated)	-11.9% (inactive)	-0.31	3.46
Nc1nnnn1CC(=O)OCc1cccc(Br)c1	-17.1% (inactive)	-5.1	1.92
Cc1ccc(NC(=O)Cn2nc(C)c3ccccc3c2=O)cc1	-20% (inactive)	-4.94	3.28
COCc1[nH]nc2c1C(c1ccccc1OC)C(C#N)=C(N)O2 (configuration not stated)	34.7% (inactive)	-0.21	3.93
CCCc1nc2n[nH]c(N)c2c2c1CCCC2	3.73% (inactive)	6.01	3.31

Reference: PubChem BioAssay AID770 (SRMLSC, 2007)
